Source: PubChem BioAssay
Compounds with a hit are over-represented: about 3.4% of the library has one in this group of screens.
HIV Env fusion: inhibitors of HIV Env-mediated cell fusion | inhibition, % at 12.3 µM | 1.1% of 360,000 active | AID 651610 | HeLa-JRFL Env/CEM21 cell fusion, luciferase;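 active = mean replicate inhibition score of at least 50 and every replicate individually at or above 50; inconclusive = only one of the two criteria met; inactive = mean below 50 and not all replicates reaching 50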
MITF TRPM1 HTS: activators of MITF-driven TRPM1 promoter activity in SK-MEL-5 cells; SK-MEL-5 TRPM1-promoter luciferase, 24 h; % of positive control, neutral wells = 0; AID 588334; 0.75% of 300,000 active; activation, % at 12.5 µM;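 active = mean activation of at least 80% with every replicate also reaching 80%; inconclusive = mean reaches 80% but some replicate falls short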
Wnt bcat act: Wnt/beta-catenin pathway activation | Wnt/beta-catenin reporter cell assay, activator, plate reader | 1.2% of 300,000 active | AID 743398 | activation, % at 9.35 µM; in the data active = activation above about 30%, passing the limit was not always enough; inconclusive = no clear call, values can overlap the other calls
miR122 inh: miR-122 inhibition in Huh7 cells | Huh7 miR-122 Renilla luciferase sensor, 48 h; neutral wells = 0, positive control = 100 | activation (reporter increase), % at 12.5 µM | 0.3% of 340,000 active;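 active = mean replicate activation score at least 90 and every replicate individually at or above 90; inconclusive = only one of the two criteria met; inactive = neither criterion met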;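 also: higher luciferase means less miR-122 activity so hits act as miR-122 inhibitors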
esBAF inh: blocks esBAF chromatin remodeling in mouse ES cells. 2% of 350,000 active. reporter increase, % at 12.5 µM. Bmi1-luciferase knock-in reporter, 24 h; 100% = twice the neutral-well signal. AID 602393; in the data active = activation above about 40%; inconclusive = no clear call, values can overlap the other calls;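 also: a rise in the Bmi1 reporter signal indicates esBAF inhibition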
Large screens that a line does not name were inactive; [ ] = another dose, or the depositor's remark.

Cc1ccc(S(=O)(=O)Nc2cc(C)c(O)c(S(=O)(=O)c3ccc(C)cc3)c2)cc1	miR122 inh 140 (no result: MITF TRPM1 HTS)
COc1ccc(NC(=O)Nc2ccc3c(c2)[C@H]2C[C@@H](CC(=O)N(C)C)O[C@@H](CO)[C@H]2O3)cc1	none (no result: HIV Env fusion, MITF TRPM1 HTS, Wnt bcat act)
Cc1cc2c(Nc3ccc(O)cc3)ncnc2s1	none (no result: MITF TRPM1 HTS)
O=C(Nc1ccc(NC(=O)C2CC2)nc1)c1cccs1	none (no result: HIV Env fusion, Wnt bcat act)
COc1cccc(NC(=O)c2oc3ccccc3c2NC(C)=O)c1	none (no result: HIV Env fusion)
COc1cccc(NC(=S)NC(=O)Cc2ccccc2)c1	none (no result: MITF TRPM1 HTS, miR122 inh, esBAF inh)
COc1ccc(N=Cc2c(O)[nH]c3ccccc23)cc1	Wnt bcat act 59
COc1ccccc1-c1cnc(C(O)c2ccc(C)cc2)[nH]1 (centres undefined)	esBAF inh 55 (no result: MITF TRPM1 HTS)
COc1cccc(C(=O)Nc2ccc3c(c2)OC[C@@H](C)N(CC2CC2)C[C@H](C)[C@@H](OC)CN(C)C3=O)c1	none (no result: HIV Env fusion, MITF TRPM1 HTS, Wnt bcat act)
Cc1ccc(NC(=O)CSc2nccn2Cc2ccco2)cc1	esBAF inh 56
CC(C)CNC(=O)c1ccccc1NC(=O)c1ccccc1N(C)S(=O)(=O)c1ccccc1	HIV Env fusion 77.8 (no result: esBAF inh)
O=C(Nc1nnc(CCc2ccccc2)s1)c1cccs1	esBAF inh 45.6 (no result: HIV Env fusion, Wnt bcat act)
O=C(C[C@@H]1CC[C@H]2[C@@H](COC[C@H](O)CN2Cc2ccccc2F)O1)NC1CCC1	none (no result: MITF TRPM1 HTS, Wnt bcat act)
CCC(=O)N1[C@@H]2c3cccc(=O)n3C[C@@H]2[C@@H](CO)[C@@H]1C(=O)NC1CCCCC1	none (no result: HIV Env fusion, MITF TRPM1 HTS, Wnt bcat act)
Cc1ccc(NC(=O)Nc2cccc3ccccc23)cc1	none
NCC[C@@H]1CC[C@H](NC(=O)c2ccccc2F)[C@H](CO)O1	none (no result: HIV Env fusion, MITF TRPM1 HTS, Wnt bcat act, miR122 inh)
Cc1cccc(N/N=C/c2ccc(C)s2)c1	MITF TRPM1 HTS 104.3, esBAF inh 73.5
COC(=O)[C@H]1[C@H](CO)[C@H]2Cn3c(ccc(-c4cccc(F)c4)c3=O)[C@H]2N1C(C)=O	none (no result: HIV Env fusion, MITF TRPM1 HTS, Wnt bcat act)
CCCc1nc(-c2ccc(-c3ccc(F)cc3)cc2)no1	esBAF inh 58 (no result: MITF TRPM1 HTS, Wnt bcat act)
CC(=O)c1ccc(NC(=O)N2CCc3ccccc3C2)cc1	none (no result: miR122 inh, esBAF inh)
COc1ccc(CCCC(=O)NCCc2ccccc2)c(C)c1	HIV Env fusion 89 (no result: MITF TRPM1 HTS, miR122 inh)
CNC[C@@H]1OCCCC[C@@H](C)Oc2ccc(NS(=O)(=O)c3ccccc3)cc2C(=O)N([C@@H](C)CO)C[C@@H]1C	none (no result: MITF TRPM1 HTS, Wnt bcat act)
N#C/C(=C/c1cccs1)c1nc2ccccc2[nH]1	esBAF inh 133.8 (no result: Wnt bcat act)
CC(=O)c1ccc(NC(=S)N2CCC(Cc3ccccc3)CC2)cc1	Wnt bcat act 40 (no result: miR122 inh, esBAF inh)
Nc1c(C(=O)O)cnc2c(-c3ccc(Cl)cc3)cnn12	esBAF inh 47
O=C(O)c1ccc(N/N=C/c2ccc3nccnc3c2)cc1	HIV Env fusion 75
COc1ccc(CN(C)C[C@@H]2Oc3ccc(NC(=O)Cn4cnnn4)cc3CC(=O)N([C@H](C)CO)C[C@@H]2C)cc1	none (no result: HIV Env fusion, MITF TRPM1 HTS, Wnt bcat act)
Cc1[nH]c2ccccc2c1C(=O)COC(=O)c1ccccc1O	MITF TRPM1 HTS 111, esBAF inh 124
O=C(O)CSc1ncnc2sc(-c3ccccc3)cc12	none (no result: miR122 inh, esBAF inh)
O=C(CN1CCc2ccccc2C1)Nc1ccc(F)cc1	none
O=S(=O)(c1ccc2ccccc2c1)N1CCN(Cc2ccc(OCCO)cc2)CC1	none (no result: MITF TRPM1 HTS, Wnt bcat act, miR122 inh, esBAF inh)
Cc1ccc(S(=O)(=O)N(C)C[C@H]2OCCCC[C@@H](C)Oc3ccc(NS(=O)(=O)c4cn(C)cn4)cc3C(=O)N([C@@H](C)CO)C[C@@H]2C)cc1	none (no result: MITF TRPM1 HTS, Wnt bcat act)
COc1ccc(S(=O)(=O)N(C)C[C@H]2Oc3c(NC(=O)c4ccc(-c5nccs5)cc4)cccc3C(=O)N([C@@H](C)CO)C[C@@H]2C)cc1	none (no result: MITF TRPM1 HTS, Wnt bcat act)
CS(=O)(=O)c1ccc(-c2sc3ccccc3c2C(=O)N2CCN(c3ccc(F)cc3)CC2)cc1	MITF TRPM1 HTS 94, Wnt bcat act 45
C[C@@H]1CN([C@@H](C)CO)C(=O)c2cc(NS(=O)(=O)c3cccs3)ccc2O[C@@H](C)CCCCO[C@@H]1CN(C)C(=O)Nc1ccccc1	none (no result: MITF TRPM1 HTS, Wnt bcat act)
CC(C)C#Cc1ccc([C@H]2[C@@H](C#N)N(C(=O)c3cccc(F)c3)[C@@H]2CO)cc1	none (no result: HIV Env fusion, MITF TRPM1 HTS, Wnt bcat act, miR122 inh)
CCC(=O)N1C[C@@H](C)[C@H](OC)CN(C)C(=O)c2cc(NC(=O)c3cc(C)on3)ccc2OC[C@H]1C	none (no result: HIV Env fusion, MITF TRPM1 HTS, Wnt bcat act)
CC(C)(C)c1ccc(C(=O)Nc2ccc([N+](=O)[O-])cn2)cc1	MITF TRPM1 HTS 107.4 (no result: Wnt bcat act, esBAF inh)
Cc1c(C(=O)Nc2ccccc2[N+](=O)[O-])csc1-c1ccccc1	none (no result: esBAF inh)
C[C@@H]1CN([C@H](C)CO)C(=O)c2cc(NC(=O)Nc3ccc(F)cc3)ccc2O[C@@H](C)CCCCO[C@H]1CN(C)Cc1ccccc1	none (no result: MITF TRPM1 HTS, Wnt bcat act)
Cc1cc(C)cc(C(O)c2ncc(-c3ccccc3F)[nH]2)c1 (centres undefined)	miR122 inh 110 (no result: MITF TRPM1 HTS)
O=C(Nc1ccc(Cl)cc1F)c1ccccc1Br	Wnt bcat act 49 (no result: HIV Env fusion, miR122 inh, esBAF inh)
O=C(NCCc1cccs1)C1CC(c2ccccc2[N+](=O)[O-])=NO1 (centres undefined)	Wnt bcat act inconclusive, esBAF inh 66
CC12CCC(=O)N1C(C(=O)Nc1nc3ccc(Cl)cc3s1)CS2 (centres undefined)	none
Oc1sc(C=Nc2ccccc2)c2ccccc12	Wnt bcat act 58, esBAF inh 77
C[C@@H]1CCCCO[C@@H](CN(C)S(C)(=O)=O)[C@H](C)CN([C@H](C)CO)C(=O)c2cc(NS(C)(=O)=O)ccc2O1	none (no result: MITF TRPM1 HTS, Wnt bcat act)
O=C(C1CC1)N1CC[C@@H]2[C@H](CO)Nc3ccc(Br)cc3[C@@H]21	esBAF inh 58 (no result: HIV Env fusion, MITF TRPM1 HTS, Wnt bcat act)
O=C(Cc1c(Cl)cccc1Cl)Nc1ccncc1Cl	HIV Env fusion 61.2 (no result: miR122 inh, esBAF inh)
CO[C@H]1CN(C)C(=O)c2ccc(NC(C)=O)cc2OC[C@H](C)N(C(=O)CN2CCOCC2)C[C@H]1C	none (no result: HIV Env fusion, MITF TRPM1 HTS, Wnt bcat act)
COc1ccc(S(=O)(=O)N(C)C[C@@H]2Oc3ccc(NS(=O)(=O)c4ccc(Cl)cc4)cc3C(=O)N([C@@H](C)CO)C[C@H]2C)cc1	none (no result: HIV Env fusion, MITF TRPM1 HTS, Wnt bcat act)
COc1ccc2nc(-c3cccc(N)c3)[nH]c2c1	none (no result: HIV Env fusion)
COc1ccc(Cc2nnc(NC(=O)C(C)C)s2)cc1	none (no result: MITF TRPM1 HTS)
Cc1ccc2oc(-c3cccc(NC(=O)c4ccccn4)c3)nc2c1	Wnt bcat act 37 (no result: MITF TRPM1 HTS)
Cc1cc(-c2nc3cc(F)ccc3s2)ccc1N	Wnt bcat act 60 (no result: miR122 inh, esBAF inh)
C[C@H](CO)N1C[C@H](C)[C@@H](CN(C)S(=O)(=O)c2ccc(F)cc2)OCCCC[C@H](C)Oc2ccc(NC(=O)Nc3ccc(C(F)(F)F)cc3)cc2C1=O	HIV Env fusion 56.8[16.7 µM] (no result: MITF TRPM1 HTS, Wnt bcat act)
O=C(Cc1ccc(Cl)cc1)N1CCc2ccccc2C1	Wnt bcat act inconclusive, esBAF inh 46.3 (no result: MITF TRPM1 HTS)
Cn1c(=O)c(C(=O)Nc2ccccc2S(N)(=O)=O)c(O)c2ccccc21	esBAF inh 52
O=C(C[C@@H]1C=C[C@@H](NC(=O)c2cccc(F)c2)[C@H](CO)O1)Nc1nccs1	none (no result: MITF TRPM1 HTS, Wnt bcat act, miR122 inh)
CCOc1ccc(/C=C2\CCc3ccccc3C2=O)cc1	MITF TRPM1 HTS 95 (no result: miR122 inh)
